Activity calls are given as the source filed them. Rule for the calls: active = hit-call score of the fitted dose curve at least 0.9, where 1 is the maximum; inactive = score below 0.9.

Chain of Signal transducer and activator of transcription 3 (Homo sapiens) (P40763 whole entry, looked up): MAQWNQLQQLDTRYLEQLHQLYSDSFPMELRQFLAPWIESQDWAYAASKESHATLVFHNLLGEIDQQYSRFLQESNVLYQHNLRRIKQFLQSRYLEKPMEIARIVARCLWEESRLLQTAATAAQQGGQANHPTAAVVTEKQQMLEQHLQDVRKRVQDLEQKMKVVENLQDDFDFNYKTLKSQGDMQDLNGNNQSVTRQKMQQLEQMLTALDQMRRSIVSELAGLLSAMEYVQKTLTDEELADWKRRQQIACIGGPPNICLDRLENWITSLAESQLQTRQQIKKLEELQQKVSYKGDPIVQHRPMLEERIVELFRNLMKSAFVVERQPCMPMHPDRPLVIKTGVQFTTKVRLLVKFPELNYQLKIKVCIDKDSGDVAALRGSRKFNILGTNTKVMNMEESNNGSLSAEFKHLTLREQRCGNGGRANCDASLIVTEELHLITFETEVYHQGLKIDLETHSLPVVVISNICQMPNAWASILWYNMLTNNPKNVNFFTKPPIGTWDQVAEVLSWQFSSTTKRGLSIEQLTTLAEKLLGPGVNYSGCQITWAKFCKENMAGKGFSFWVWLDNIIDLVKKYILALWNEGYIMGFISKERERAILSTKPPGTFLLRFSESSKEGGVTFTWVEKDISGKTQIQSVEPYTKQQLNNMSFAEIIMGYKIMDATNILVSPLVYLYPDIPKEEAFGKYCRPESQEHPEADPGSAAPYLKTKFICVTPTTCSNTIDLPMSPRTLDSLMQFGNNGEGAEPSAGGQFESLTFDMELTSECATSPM
Chain of Nuclear factor erythroid 2-related factor 2 (Homo sapiens) (Q16236 whole entry, looked up): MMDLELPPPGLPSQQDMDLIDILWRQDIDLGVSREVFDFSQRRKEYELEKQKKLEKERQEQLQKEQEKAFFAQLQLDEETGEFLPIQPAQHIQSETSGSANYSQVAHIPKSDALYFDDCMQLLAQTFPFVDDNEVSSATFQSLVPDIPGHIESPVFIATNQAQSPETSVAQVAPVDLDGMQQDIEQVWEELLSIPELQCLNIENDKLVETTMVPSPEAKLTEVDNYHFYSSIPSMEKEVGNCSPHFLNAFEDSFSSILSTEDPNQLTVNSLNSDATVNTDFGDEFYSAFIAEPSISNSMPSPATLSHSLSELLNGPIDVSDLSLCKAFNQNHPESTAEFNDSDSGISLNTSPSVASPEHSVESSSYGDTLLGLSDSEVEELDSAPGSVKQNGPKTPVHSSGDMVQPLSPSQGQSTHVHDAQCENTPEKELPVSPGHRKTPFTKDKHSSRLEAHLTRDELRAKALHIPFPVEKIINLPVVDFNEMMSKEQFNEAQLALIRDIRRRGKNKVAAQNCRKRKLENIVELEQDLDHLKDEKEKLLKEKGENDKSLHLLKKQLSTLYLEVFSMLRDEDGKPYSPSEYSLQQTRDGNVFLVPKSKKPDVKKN

Read-out in the first assay: Nuclear factor erythroid 2-related factor 2 (Homo sapiens) (UniProt Q16236)
As to the kind of experiment: LTEA_HepaRG_NFE2L2: Life Technologies and Expression Analysis (LTEA) Assay for Nuclear factor erythroid 2-related factor 2 (NFE2L2) Transcription Factor using HepaRG (AID 2283527). The settings on record: mRNA level, 48 h; actives raise or lower the signal. Put shortly:
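Differentiated human HepaRG cells in serum-free induction medium were exposed for 48 h to eight concentrations (top 100 uM, half-log dilutions, 0.5% DMSO), in duplicate. NFE2L2 mRNA was quantified by TaqMan qRT-PCR, normalized to ACTB, GAPDH and POLR2A, with bidirectional fitting versus DMSO.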
Take `C1CNCCN1`: the outcome was inactive.
Still for that read-out and setting: to `Nc1ccc(C(=O)O)cc1` belongs “inactive”; to `Cc1ccc([N+](=O)[O-])cc1N`, “inactive”.

Read-out in a further assay: succinate dehydrogenase complex iron sulfur subunit B (SDHB), SDHB (gene 6390)
As to the kind of experiment: LTEA_HepaRG_SDHB: Life Technologies and Expression Analysis (LTEA) Assay for succinate dehydrogenase complex iron sulfur subunit B (SDHB) using HepaRG (AID 2283528). The conditions noted are these: mRNA level, 48 h; actives raise or lower the signal. Put shortly: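 SDHB transcript level read by TaqMan qRT-PCR, housekeeping-normalised (ACTB, GAPDH, POLR2A), after 48 h chemical treatment of plated HepaRG cells; eight concentrations top 100 uM, half-log steps, 0.5% DMSO, duplicates; fitted both directions against DMSO.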
Consider `C1CNCCN1`, for which the call was inactive.
Still for that read-out and setting: to `Nc1ccc(C(=O)O)cc1` belongs “inactive”; to `Cc1ccc([N+](=O)[O-])cc1N`, “inactive”.

Read-out in another assay: Signal transducer and activator of transcription 3 (Homo sapiens) (UniProt P40763)
As to the kind of experiment: LTEA_HepaRG_STAT3: Life Technologies and Expression Analysis (LTEA) Assay for Signal transducer and activator of transcription (STAT3) using HepaRG (AID 2283529). The conditions noted are these: mRNA level, 48 h; actives raise or lower the signal. A digest of the protocol: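 Differentiated human HepaRG cells in serum-free induction medium were exposed in duplicate for 48 h to eight half-log concentrations up to 100 uM in 0.5% DMSO. STAT3 mRNA was quantified by TaqMan qRT-PCR, normalized to ACTB, GAPDH and POLR2A, and fitted bidirectionally against DMSO.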
Take `C1CNCCN1`: the result was inactive.
Still for that read-out and setting: to `Nc1ccc(C(=O)O)cc1` belongs “inactive”; to `Cc1ccc([N+](=O)[O-])cc1N`, “inactive”.

Read-out in the next assay: solute carrier (SLCO1B1), SLCO1B1 (gene 10599)
As to the kind of experiment: LTEA_HepaRG_SLCO1B1: Life Technologies and Expression Analysis (LTEA) Assay for solute carrier (SLCO1B1) using HepaRG (AID 2283530). The conditions noted are these: mRNA level, 48 h; actives raise or lower the signal. A digest of the protocol: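 SLCO1B1 transcript read by qRT-PCR (Fluidigm arrays), normalized to three housekeeping genes, after 48 h chemical exposure of HepaRG cells; bidirectional concentration-response fitting versus 0.5% DMSO baseline. Eight-point half-log series, maximum 100 uM.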
`C1CNCCN1`: the compound was called inactive.
On to `Nc1ccc(C(=O)O)cc1`, for which the outcome was inactive.
Still for that read-out and setting: to `Cc1ccc([N+](=O)[O-])cc1N` belongs “inactive”.

Read-out in another assay: sulfotransferase 2A1 (SULT2A1), SULT2A1 (gene 6822)
As to the kind of experiment: LTEA_HepaRG_SULT2A1: Life Technologies and Expression Analysis (LTEA) Assay for sulfotransferase 2A1 (SULT2A1) using HepaRG (AID 2283531). The conditions noted are these: mRNA level, 48 h; actives raise or lower the signal. Put shortly: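 HepaRG, 48 h chemical exposure, 8-pt half-log curve from 100 uM in 0.5% DMSO, duplicates. Readout: TaqMan qRT-PCR of SULT2A1 mRNA, housekeeping-normalized. Bidirectional fit vs DMSO baseline.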
For the compound `C1CNCCN1`, the compound was called inactive.
Same read-out and setting: to `Nc1ccc(C(=O)O)cc1` belongs “inactive”; to `Cc1ccc([N+](=O)[O-])cc1N`, “inactive”.

Read-out in a further assay: Transforming Growth Factor (TGFA), TGFA (gene 7039)
As to the kind of experiment: LTEA_HepaRG_TGFA: Life Technologies and Expression Analysis (LTEA) Assay for Transforming Growth Factor (TGFA) using HepaRG (AID 2283532). The settings on record: mRNA level, 48 h; actives raise or lower the signal. A digest of the protocol:
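Differentiated human HepaRG cells, plated 48 h then switched to serum-free induction medium, were exposed in duplicate for 48 h to 8-point half-log series from 100 uM in 0.5% DMSO. TGFA mRNA measured by qRT-PCR, normalized to ACTB/GAPDH/POLR2A, bidirectional fit versus DMSO.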
Take `C1CNCCN1`: the result was inactive.
As for `Nc1ccc(C(=O)O)cc1`, the result was inactive.
On to `Cc1ccc([N+](=O)[O-])cc1N`, for which the compound was called inactive.

Read-out in the next assay: Transforming Growth Factor (TGFB1), TGFB1 (gene 7040)
As to the kind of experiment: LTEA_HepaRG_TGFB1: Life Technologies and Expression Analysis (LTEA) Assay for Transforming Growth Factor (TGFB1) Transporter using HepaRG (AID 2283533). The settings on record: mRNA level, 48 h; actives raise or lower the signal. Put shortly: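 qRT-PCR readout of TGFB1 transcript in HepaRG lysates, normalized to three housekeeping genes; gain or loss of signal fitted relative to 0.5% DMSO vehicle. Exposure: 48 h, 8-point curve from 100 uM, duplicate wells.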
With `C1CNCCN1`, the outcome was inactive.
On the same count and under the same terms, to `Nc1ccc(C(=O)O)cc1` belongs “inactive”; to `Cc1ccc([N+](=O)[O-])cc1N`, “inactive”.

Read-out in a further assay: TIMP1, TIMP1 (gene 7076)
As to the kind of experiment: LTEA_HepaRG_TIMP1: Life Technologies and Expression Analysis (LTEA) Assay for TIMP1 using HepaRG (AID 2283534). The conditions noted are these: mRNA level, 48 h; actives raise or lower the signal. Put shortly:
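HepaRG, 48 h exposure, 8-pt half-log series from 100 uM in 0.5% DMSO, duplicates; TIMP1 transcript by Fluidigm qRT-PCR, housekeeping-normalized; bidirectional curve fit vs DMSO baseline.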
Turning to `C1CNCCN1`, the call was inactive.
Still for that read-out and setting: to `Nc1ccc(C(=O)O)cc1` belongs “inactive”; to `Cc1ccc([N+](=O)[O-])cc1N`, “inactive”.

Read-out in the next assay: Tumor necrosis factor receptor 1 (TNFRSF1A), TNFRSF1A (gene 7132)
As to the kind of experiment: LTEA_HepaRG_TNFRSF1A: Life Technologies and Expression Analysis (LTEA) Assay for Tumor necrosis factor receptor 1 (TNFRSF1A) using HepaRG (AID 2283535). The conditions noted are these: mRNA level, 48 h; actives raise or lower the signal. A digest of the protocol: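 HepaRG, 48 h plating then 48 h chemical exposure, serum-free induction media; 8-pt CRC from 100 uM, half-log, 0.5% DMSO vehicle, duplicates. Readout: TaqMan qRT-PCR (Fluidigm), housekeeping-gene normalized; bidirectional fit vs DMSO.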
For `C1CNCCN1`, the outcome was inactive.
With `Nc1ccc(C(=O)O)cc1`, the compound was classed as inactive.
Take `Cc1ccc([N+](=O)[O-])cc1N`: the compound was classed as inactive.
